Calls of active or inactive are those of the source. The calls were made as follows: active = hit-call score of the fitted dose curve at least 0.9, where 1 is the maximum; inactive = score below 0.9.

Read-out in assay [1]: Monokine induced gamma interferon (MIG), CXCL9 (gene 4283)
In words: BSK_hDFCGF_MIG: BioMAP Diversity Plus: hDFCGF Assay for Monokine induced gamma interferon (MIG) Biomarker Activity (AID 2283063). The note with it: primary human foreskin fibroblasts; actives raise or lower the signal. In a few lines:
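ELISA read-out of MIG from primary human dermal fibroblasts 24 h post-dosing. Gain or loss of signal fitted bidirectionally, DMSO as baseline.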

Read-out in assay [2]: Matrix Metallopeptidase 1 (MMP1), MMP1 (gene 4312)
In words: BSK_hDFCGF_MMP1: BioMAP Diversity Plus: hDFCGF Assay for Matrix Metallopeptidase 1 (MMP1) Biomarker Activity (AID 2283064). The note with it: primary human foreskin fibroblasts; actives raise or lower the signal. In a few lines: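 Primary human foreskin fibroblasts in the hDFCGF system were dosed with test chemical, and MMP1 was measured by ELISA 24 h later. Values come from bidirectional curve fitting against the DMSO baseline.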

Read-out in assay [3]: Vascular cell adhesion molecule 1 (VCAM1), VCAM1 (gene 7412)
The experiment in a line: BSK_hDFCGF_VCAM1: BioMAP Diversity Plus: hDFCGF Assay for Vascular cell adhesion molecule 1 (VCAM1) Biomarker Activity (AID 2283065). The following applies: primary human foreskin fibroblasts; actives raise or lower the signal. In a few lines:
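Primary human foreskin fibroblasts (hDFCGF system) were dosed with chemical and VCAM-1 was measured by ELISA 24 h later. Bidirectional curve fitting used DMSO as negative control and activity baseline.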

Read-out in assay [4]: Plasminogen activator inhibitor-1 (PAI1), SERPINE1 (gene 5054)
The experiment in a line: BSK_hDFCGF_PAI1: BioMAP Diversity Plus: hDFCGF Assay for Plasminogen activator inhibitor-1 (PAI1) Biomarker Activity (AID 2283066). The note with it: primary human foreskin fibroblasts; actives raise or lower the signal. Summed up:
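Human foreskin fibroblast primary cells, 24 h chemical exposure; PAI-1 measured by ELISA. Bidirectional fitting relative to DMSO; parallel cultures stained with SRB for total protein to flag overt cytotoxicity.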

Read-out in assay [5]: Intercellular Adhesion Molecule 1 (ICAM1), ICAM1 (gene 3383)
The experiment in a line: BSK_KF3CT_ICAM1: BioMAP Diversity Plus: KF3CT Assay for Intercellular Adhesion Molecule 1 (ICAM1) Biomarker Activity (AID 2283067). The following applies: primary human keratinocytes with fibroblasts; actives raise or lower the signal. In a few lines: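 Human keratinocyte plus foreskin fibroblast primary co-culture was exposed to chemical for 24 h. ICAM-1 was then quantified by ELISA, and the data were fit bidirectionally against DMSO as the negative control and baseline.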

Read-out in assay [6]: Interferon-gamma inducible Protein 10 (IP10), CXCL10 (gene 3627)
The experiment in a line: BSK_KF3CT_IP10: BioMAP Diversity Plus: KF3CT Assay for Interferon-gamma inducible Protein 10 (IP10) Biomarker Activity (AID 2283068). The following applies: primary human keratinocytes with fibroblasts; actives raise or lower the signal. In a few lines: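 In a primary skin co-culture of keratinocytes and fibroblasts, IP-10 is quantified by ELISA at 24 h after dosing. SRB staining of parallel wells monitors overt toxicity. Curves are fitted both directions against DMSO.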

A short description of assay [7]: BSK_KF3CT_SRB: Viability Assessment in the BioMAP Diversity Plus: KF3CT Assay (AID 2283069).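 Also: total protein by sulforhodamine B staining as a cytotoxicity measure; read 24 h after compound addition.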 The following applies: primary human keratinocytes with fibroblasts. Summed up: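 Human primary keratinocyte plus foreskin fibroblast co-culture exposed to chemicals for 24 h. Total protein measured by 0.1% sulforhodamine B staining after 10% TCA fixation, read at 560 nm; bidirectional fitting versus DMSO baseline.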

Read-out in assay [8]: Interleukin-1 alpha (IL1a), IL1A (gene 3552)
The experiment in a line: BSK_KF3CT_IL1a: BioMAP Diversity Plus: KF3CT Assay for Interleukin-1 alpha (IL1a) Biomarker Activity (AID 2283070). The note with it: primary human keratinocytes with fibroblasts; actives raise or lower the signal. In a few lines: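 Human keratinocyte plus foreskin fibroblast primary co-culture, sampled 24 h after chemical dosing. IL-1a measured by ELISA; responses fitted bidirectionally against DMSO baseline (negative control), so gain or loss of signal both count.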

Read-out in assay [9]: TIMP metallopeptidase inhibitor 2 (TIMP2), TIMP2 (gene 7077)
In words: BSK_KF3CT_TIMP2: BioMAP Diversity Plus: KF3CT Assay for TIMP metallopeptidase inhibitor 2 (TIMP2) Biomarker Activity (AID 2283071). The note with it: primary human keratinocytes with fibroblasts; actives raise or lower the signal. Summed up: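 Co-culture of human primary keratinocytes and foreskin fibroblasts, measured 24 h after chemical dosing. TIMP-2 quantified by ELISA and fitted in both directions relative to DMSO. Cytotoxicity checked in parallel cultures by SRB total-protein staining.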

Read-out in assay [10]: Transforming growth factor beta 1 (TGFb1), TGFB1 (gene 7040)
The experiment in a line: BSK_KF3CT_TGFb1: BioMAP Diversity Plus: KF3CT Assay for Transforming growth factor beta 1 (TGFb1) Biomarker Activity (AID 2283072). The following applies: primary human keratinocytes with fibroblasts; actives raise or lower the signal. Summed up:
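Human keratinocyte/foreskin fibroblast co-culture; TGF-b1 measured by ELISA 24 h after dosing, fitted bidirectionally versus DMSO. Cytotoxicity checked in parallel cultures by total protein (SRB staining, 560 nm).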

Read-out in assay [11]: C-C motif chemokine 2 (Homo sapiens) (UniProt P13500)
In words: BSK_KF3CT_MCP1: BioMAP Diversity Plus: KF3CT Assay for Monocyte Chemoattractant Protein 1 (MCP1/CCL2) Biomarker Activity (AID 2283073). The note with it: primary human keratinocytes with fibroblasts; actives raise or lower the signal. Summed up: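 Human keratinocyte plus foreskin fibroblast primary co-culture exposed to chemical for 24 h. MCP-1 levels measured by ELISA. Bidirectional curve fitting relative to DMSO negative control as baseline.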

Read-out in assay [12]: Matrix Metallopeptidase 9 (MMP9), MMP9 (gene 4318)
The experiment in a line: BSK_KF3CT_MMP9: BioMAP Diversity Plus: KF3CT Assay for Matrix Metallopeptidase 9 (MMP9) Biomarker Activity (AID 2283074). The following applies: primary human keratinocytes with fibroblasts; actives raise or lower the signal. Summed up:
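Keratinocyte plus foreskin fibroblast human primary skin co-culture was dosed with chemical and MMP-9 was quantified by ELISA 24 h later. Bidirectional curve fitting used DMSO as negative control and activity baseline.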

Read-out in assay [13]: urokinase plasminogen activator (uPA), PLAU (gene 5328)
The experiment in a line: BSK_KF3CT_uPA: BioMAP Diversity Plus: KF3CT Assay for urokinase plasminogen activator (uPA) Biomarker Activity (AID 2283075). The following applies: primary human keratinocytes with fibroblasts; actives raise or lower the signal. Summed up: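 Human keratinocyte plus foreskin fibroblast primary co-culture exposed to chemical for 24 h. uPA levels were quantified by ELISA, and activity was fitted bidirectionally against a DMSO negative-control baseline.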

Read-out in the next assay: CD40, CD40 (gene 958)
The experiment in a line: BSK_LPS_CD40: BioMAP Diversity Plus: LPS Assay for CD40 Biomarker Activity (AID 2283076). The note with it: primary human HUVEC with PBMC; actives raise or lower the signal. Summed up: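 Primary human umbilical vein endothelial cells co-cultured with peripheral blood mononuclear cells, LPS-stimulated, were dosed with chemical and read 24 h later. CD40 levels were measured by ELISA and fitted bidirectionally against DMSO as negative control and baseline.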

Read-out in assay [14]: E-selectin (Homo sapiens) (UniProt P16581)
The experiment in a line: BSK_LPS_Eselectin: BioMAP Diversity Plus: LPS Assay for Eselectin Biomarker Activity (AID 2283077). The following applies: primary human HUVEC with PBMC; actives raise or lower the signal. In a few lines:
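Human umbilical vein endothelial cells co-cultured with peripheral blood mononuclear cells under LPS stimulation; E-selectin measured by ELISA 24 h after chemical dosing. Activity fitted bidirectionally against DMSO as negative control and baseline.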

Read-out in assay [15]: Interleukin-8 (IL8), CXCL8 (gene 3576)
The experiment in a line: BSK_LPS_IL8: BioMAP Diversity Plus: LPS Assay for Interleukin-8 (IL8) Biomarker Activity (AID 2283078). The note with it: primary human HUVEC with PBMC; actives raise or lower the signal. In a few lines:
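Human umbilical vein endothelial cells co-cultured with PBMC were stimulated with LPS; IL-8 levels were measured by ELISA 24 h after chemical dosing. Activity was fitted bidirectionally against DMSO as negative control and baseline.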

Assay [16] can be described thus: BSK_LPS_SRB: Viability Assessment in the BioMAP Diversity Plus: LPS Assay (AID 2283079).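 Also: total protein by sulforhodamine B absorbance as a cytotoxicity measure; measured one day after compound addition.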 The note with it: primary human HUVEC with PBMC. In a few lines: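 Human umbilical vein endothelial cells co-cultured with PBMC (LPS system) were dosed for 24 h. Total protein was stained with 0.1% sulforhodamine B after 10% TCA fixation, read at 560 nm, and fitted bidirectionally against DMSO baseline.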

Read-out in assay [17]: Interleukin-1 alpha (IL1a), IL1A (gene 3552)
The experiment in a line: BSK_LPS_IL1a: BioMAP Diversity Plus: LPS Assay for Interleukin-1 alpha (IL1a) Biomarker Activity (AID 2283080). The note with it: primary human HUVEC with PBMC; actives raise or lower the signal. Summed up: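 Human umbilical vein endothelial cells co-cultured with peripheral blood mononuclear cells were LPS-stimulated and exposed to test chemicals for 24 h. IL-1 alpha was quantified by ELISA, with bidirectional curve fitting against DMSO as the negative control and baseline.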

The nature of assay [18]: BSK_LPS_PGE2: BioMAP Diversity Plus: LPS Assay for Prostaglandin E2 (PGE2) Biomarker Activity (AID 2283082).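 As to AC50: secreted prostaglandin E2 measured by ELISA in LPS-stimulated co-culture.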 The following applies: primary human HUVEC with PBMC; actives raise or lower the signal. In a few lines:
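HUVEC plus human PBMC co-culture stimulated with LPS; secreted PGE2 quantified by ELISA 24 h after chemical dosing. Activity fitted bidirectionally against DMSO baseline; parallel SRB staining (0.1% SRB after 10% TCA fixation, 560 nm) flags overt cytotoxicity.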

Sequence of E-selectin (Homo sapiens) (P16581 whole entry, looked up): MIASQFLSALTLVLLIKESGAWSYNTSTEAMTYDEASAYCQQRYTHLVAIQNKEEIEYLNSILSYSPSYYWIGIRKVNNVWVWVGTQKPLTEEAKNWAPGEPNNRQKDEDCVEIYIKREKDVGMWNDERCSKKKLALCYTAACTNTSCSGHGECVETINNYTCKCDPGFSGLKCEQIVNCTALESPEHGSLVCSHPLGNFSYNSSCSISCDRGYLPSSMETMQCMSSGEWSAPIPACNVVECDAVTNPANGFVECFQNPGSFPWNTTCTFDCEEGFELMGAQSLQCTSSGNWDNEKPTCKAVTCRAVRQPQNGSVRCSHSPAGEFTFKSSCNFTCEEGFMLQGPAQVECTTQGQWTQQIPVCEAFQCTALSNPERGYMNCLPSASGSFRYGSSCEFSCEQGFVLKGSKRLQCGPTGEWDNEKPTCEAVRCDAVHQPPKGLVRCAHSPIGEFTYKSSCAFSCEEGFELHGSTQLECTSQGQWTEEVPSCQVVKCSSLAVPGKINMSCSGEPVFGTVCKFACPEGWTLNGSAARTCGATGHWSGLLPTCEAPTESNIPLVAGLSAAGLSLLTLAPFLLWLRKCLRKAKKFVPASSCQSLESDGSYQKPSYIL

For `CCCC(=O)OCC`, the result in assay [1], in assay [2], in [3], in assay [4], in [5] and in [6] was inactive. The outcome in [7], in assay [8], in [9], in assay [10], in [11] and in [12] was inactive. For the same compound, the outcome in [13] was “inactive”; in the assay with CD40, CD40 (gene 958) it was “inactive”; in [14], “inactive”; in assay [15], “inactive”; in [16] it was “inactive”; in assay [17], “inactive”.

Broadly, the AC50 is the midpoint of the concentration-response curve, whichever way the signal moves. On to `C=CCCCCCCCCC(=O)O`, for which the outcome in assay [1], in [2], in assay [3], in assay [4], in [5] and in assay [6] was inactive. In addition, the result in [7], in assay [8], in assay [9], in [10], in assay [11] and in assay [12] was inactive. In addition, the outcome in [13] is “inactive”; with CD40, CD40 (gene 958) it was “inactive”; in assay [15], “inactive”; in [16] it was “inactive”; in assay [17] it was “inactive”. Besides, the AC50 in assay [18] is 8.17 µM (active).

As for `CC(C)(O)c1coc(S(=O)(=O)NC(=O)Nc2c3c(cc4c2CCC4)CCC3)c1`, the outcome in assay [1], in assay [2], in assay [3], in assay [4], in assay [5] and in assay [6] was inactive. Further, the outcome in [7], in [9], in assay [10], in assay [11], in assay [12] and in assay [13] was inactive. For the same compound, the outcome in the assay with CD40, CD40 (gene 958) was “inactive”; in assay [14], “inactive”; in [16] it was “inactive”; in assay [17], “inactive”; in assay [18], “inactive”. Besides, the AC50 in assay [15] was 0.148 µM (active).
